Over roughly 16,000 sequences, “rpm ratio (pull-down/input)” has its median near 0.5; the highest 2% begin near 5.5. This excerpt belongs to a sample that is enriched for the highest values.

This experiment deals with T1, MBP-FoxP3dN (Mus musculus, UniProt Q99JB6 188-423).
T1 sequence: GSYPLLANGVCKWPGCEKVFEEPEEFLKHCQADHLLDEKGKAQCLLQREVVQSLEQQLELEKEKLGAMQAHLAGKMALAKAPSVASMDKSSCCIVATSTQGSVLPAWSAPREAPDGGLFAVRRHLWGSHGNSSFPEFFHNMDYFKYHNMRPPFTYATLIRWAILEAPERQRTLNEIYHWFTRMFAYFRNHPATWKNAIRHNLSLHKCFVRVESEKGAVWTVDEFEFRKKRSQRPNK
The experiment is described as follows: PD-seq (MBP pull-down with sequencing); 20 mM Tris-HCl pH 7.5, 100 mM NaCl, 1.5 mM MgCl2, 0.4 uM protein, 0.1 uM dsDNA library, 30 min, room temperature, amylose pull-down; high values mean tight binding. The note with it: protein: recombinant; tags: His6-MBP; chain copies: 2; dsDNA, one strand shown. A digest of the protocol:
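Mouse FoxP3 or FoxP1 fragment lacking the N-terminus, His6-MBP-tagged and expressed in E. coli, was incubated at 0.4 µM with 0.1 µM Klenow-filled degenerate double-stranded DNA library for 30 min at room temperature in Tris pH 7.5 buffer with NaCl and MgCl2. Complexes captured on amylose resin were washed three times and their DNA sequenced on Illumina. Binding is reads-per-million enrichment of pull-down over input, replicates pooled.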
On to “GATGATTGTTCTCCCAGCTGATGAATTTGAGCACTCGAGTAAACAAATTTTCCTAATCTTTCTGTTCAAGCGCCATCTAC”, for which the binding signal is 0.481 RPM ratio (pull-down/input).

On to “GATGATTGTTCTCCCAGCTGATGAATTTGCCCTCTCGAGTAAACAAATTTTCCTAATCTTTCTGTTCAAGCGCCATCTAC”, for which the binding signal is 0.526 RPM ratio (pull-down/input).

For the sequence “GATGATTGTTCTCCCAGCTGATGAATTTTGTCGATCGAGTAAACAAATTTTCCTAATCTTTCTGTTCAAGCGCCATCTAC”, the binding signal was 1.18 RPM ratio (pull-down/input).

For the sequence “GATGATTGTTCTCCCAGCTGATGAATTCAGACATTCGAGTAAACAAATTTTCCTAATCTTTCTGTTCAAGCGCCATCTAC”, the binding signal was 0.869 RPM ratio (pull-down/input).

In the case of “GATGATTGTTCTCCCAGCTGATGAATTGGCCCTCTCGAGTAAACAAATTTTCCTAATCTTTCTGTTCAAGCGCCATCTAC”, the binding signal was 0.358 RPM ratio (pull-down/input).

For “GATGATTGTTCTCCCAGCTGATGAATTTGTATTATCGAGTAAACAAATTTTCCTAATCTTTCTGTTCAAGCGCCATCTAC”, the binding signal is 5.3 RPM ratio (pull-down/input).

Turning to “GATGATTGTTCTCCCAGCTGATGAATTAAGCAGCTCGAGTAAACAAATTTTCCTAATCTTTCTGTTCAAGCGCCATCTAC”, the binding signal was 1.33 RPM ratio (pull-down/input).

For “GATGATTGTTCTCCCAGCTGATGAATTAGATGTGTCGAGTAAACAAATTTTCCTAATCTTTCTGTTCAAGCGCCATCTAC”, the binding signal was 2.71 RPM ratio (pull-down/input).

As for “GATGATTGTTCTCCCAGCTGATGAATTCGAACACTCGAGTAAACAAATTTTCCTAATCTTTCTGTTCAAGCGCCATCTAC”, the binding signal is 0.457 RPM ratio (pull-down/input).

As to “GATGATTGTTCTCCCAGCTGATGAATTCTTGCTGTCGAGTAAACAAATTTTCCTAATCTTTCTGTTCAAGCGCCATCTAC”, the binding signal was 0.508 RPM ratio (pull-down/input).

Take “GATGATTGTTCTCCCAGCTGATGAATTGTTGAATTCGAGTAAACAAATTTTCCTAATCTTTCTGTTCAAGCGCCATCTAC”: the binding signal is 1 RPM ratio (pull-down/input).

For “GATGATTGTTCTCCCAGCTGATGAATTTGTGTTTTCGAGTAAACAAATTTTCCTAATCTTTCTGTTCAAGCGCCATCTAC”, the binding signal is 5.24 RPM ratio (pull-down/input).

On to “GATGATTGTTCTCCCAGCTGATGAATTGTATACATCGAGTAAACAAATTTTCCTAATCTTTCTGTTCAAGCGCCATCTAC”, for which the binding signal is 5.87 RPM ratio (pull-down/input).

On to “GATGATTGTTCTCCCAGCTGATGAATTGTCGTGTTCGAGTAAACAAATTTTCCTAATCTTTCTGTTCAAGCGCCATCTAC”, for which the binding signal was 0.915 RPM ratio (pull-down/input).

In the case of “GATGATTGTTCTCCCAGCTGATGAATTGCATCCATCGAGTAAACAAATTTTCCTAATCTTTCTGTTCAAGCGCCATCTAC”, the binding signal was 5.42 RPM ratio (pull-down/input).

On to “GATGATTGTTCTCCCAGCTGATGAATTTTTTGCGTCGAGTAAACAAATTTTCCTAATCTTTCTGTTCAAGCGCCATCTAC”, for which the binding signal was 0.525 RPM ratio (pull-down/input).

“GATGATTGTTCTCCCAGCTGATGAATTTATATTGTCGAGTAAACAAATTTTCCTAATCTTTCTGTTCAAGCGCCATCTAC”: the binding signal is 2.37 RPM ratio (pull-down/input).

For the sequence “GATGATTGTTCTCCCAGCTGATGAATTTATCGAGTCGAGTAAACAAATTTTCCTAATCTTTCTGTTCAAGCGCCATCTAC”, the binding signal is 0.379 RPM ratio (pull-down/input).

“GATGATTGTTCTCCCAGCTGATGAATTGTGTTCATCGAGTAAACAAATTTTCCTAATCTTTCTGTTCAAGCGCCATCTAC”: the binding signal was 1.77 RPM ratio (pull-down/input).

For “GATGATTGTTCTCCCAGCTGATGAATTATGTTATTCGAGTAAACAAATTTTCCTAATCTTTCTGTTCAAGCGCCATCTAC”, the binding signal was 7.23 RPM ratio (pull-down/input).

“GATGATTGTTCTCCCAGCTGATGAATTGTAAGTGTCGAGTAAACAAATTTTCCTAATCTTTCTGTTCAAGCGCCATCTAC”: the binding signal is 0.84 RPM ratio (pull-down/input).

With “GATGATTGTTCTCCCAGCTGATGAATTGTTAACTTCGAGTAAACAAATTTTCCTAATCTTTCTGTTCAAGCGCCATCTAC”, the binding signal is 0.587 RPM ratio (pull-down/input).

Take “GATGATTGTTCTCCCAGCTGATGAATTGTTTATTTCGAGTAAACAAATTTTCCTAATCTTTCTGTTCAAGCGCCATCTAC”: the binding signal was 6.99 RPM ratio (pull-down/input).

In the case of “GATGATTGTTCTCCCAGCTGATGAATTATGCCTGTCGAGTAAACAAATTTTCCTAATCTTTCTGTTCAAGCGCCATCTAC”, the binding signal is 5.87 RPM ratio (pull-down/input).

Take “GATGATTGTTCTCCCAGCTGATGAATTAGAGATCTCGAGTAAACAAATTTTCCTAATCTTTCTGTTCAAGCGCCATCTAC”: the binding signal was 0.32 RPM ratio (pull-down/input).

Take “GATGATTGTTCTCCCAGCTGATGAATTCGTTGCATCGAGTAAACAAATTTTCCTAATCTTTCTGTTCAAGCGCCATCTAC”: the binding signal was 2.22 RPM ratio (pull-down/input).

Regarding “GATGATTGTTCTCCCAGCTGATGAATTAGTGCGATCGAGTAAACAAATTTTCCTAATCTTTCTGTTCAAGCGCCATCTAC”, the binding signal is 0.851 RPM ratio (pull-down/input).

“GATGATTGTTCTCCCAGCTGATGAATTGTGTTTATCGAGTAAACAAATTTTCCTAATCTTTCTGTTCAAGCGCCATCTAC”: the binding signal is 8.53 RPM ratio (pull-down/input).

For the sequence “GATGATTGTTCTCCCAGCTGATGAATTGGGTGTCTCGAGTAAACAAATTTTCCTAATCTTTCTGTTCAAGCGCCATCTAC”, the binding signal is 1.29 RPM ratio (pull-down/input).

Consider “GATGATTGTTCTCCCAGCTGATGAATTCTTTCCCTCGAGTAAACAAATTTTCCTAATCTTTCTGTTCAAGCGCCATCTAC”, for which the binding signal is 0.206 RPM ratio (pull-down/input).

For the sequence “GATGATTGTTCTCCCAGCTGATGAATTTTGACCATCGAGTAAACAAATTTTCCTAATCTTTCTGTTCAAGCGCCATCTAC”, the binding signal was 0.551 RPM ratio (pull-down/input).

For “GATGATTGTTCTCCCAGCTGATGAATTCAATAGCTCGAGTAAACAAATTTTCCTAATCTTTCTGTTCAAGCGCCATCTAC”, the binding signal is 0.877 RPM ratio (pull-down/input).

For the origin of these results see article PMC12820563, “FoxP3 forms a head-to-head dimer in vivo and stabilizes its multimerization on adjacent microsatellites”.
